A short description of assay [1]: Nuclear factor erythroid 2-related factor 2/antioxidant responsive element (Nrf2/ARE) small molecule agonists: qHTS cell viability counter screen in human keratinocytes (AID 1919968; active = well fitted curve in the direction sought with a large enough effect in the repeat runs; an effect the other way counts as inactive or inconclusive; also: nearly all actives have a fitted effect of over 55% in size; also: potency is read from the fitted curve at half-maximal effect). The method, boiled down:
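In human HaCaT keratinocytes stably expressing an ARE-driven luciferase, compound exposure lasted 23 h at 37 C under 5% CO2. Viable cells are quantified with a protease-based fluorogenic reagent (CellTiter-Fluor) read 1 h after addition.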
Background: qHTS replaces the single test concentration by a dilution series.

Assay [2] can be described thus: Nuclear factor erythroid 2-related factor 2/antioxidant responsive element (Nrf2/ARE) small molecule agonists: luciferase reporter gene qHTS assay in human keratinocytes (AID 1919969). Also: nearly all actives have a fitted effect of over 35% in size. For orientation: Reporter assays use an easily measured gene product as a stand-in for the process of interest.
Assay [3] has as its target Gonadotropin-releasing hormone receptor (Homo sapiens) (UniProt P30968). Kind of assay: Human gonadotropin-releasing hormone receptor (GnRHR) small molecule agonists, calcium flux assay in GnRHR-HEK293 cells (AID 1920063). Also: nearly all actives have a fitted effect of over 35% in size. Also: potency is read from the fitted curve at half-maximal effect. The method, boiled down: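 Intracellular calcium rise is the read-out: engineered human GnRHR HEK293 cells, dye-loaded, are exposed to DMSO-dissolved compounds and fluorescence at Ex/Em 480/540 is tracked for 3 min.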
In general terms: Calcium flux is commonly read through the fluorescence of an indicator in the cells.

The target of assay [4] is KiSS-1 receptor (Homo sapiens) (UniProt Q969F8). Kind of assay: Human kisspeptin (KISS1R) small molecule agonists, calcium flux assay in KISS1R-HEK293 cells (AID 1920064; active = well fitted curve in the direction sought with a large enough effect in the repeat runs; an effect the other way counts as inactive or inconclusive). The method, boiled down:
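Concentration-response testing used 15 concentrations in triplicate on human KISS1R-expressing HEK293 cells. Calcium-dependent fluorescence (Ex/Em 480/540) was followed kinetically for 3 min after compound transfer.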

Assay [5] in a line: G protein-coupled receptor (GPCR) small molecule agonists, calcium flux assay: HEK293 wild type cell line counter screen (AID 1920065). Summed up: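 Fluorescence intensity signals activation. After overnight (18 h) culture and a 1 h calcium dye load at 37 C, compounds are added by pin tool and the plate read at 480/540 nm for 3 min in 1 s steps.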
Assay [6] is described as follows: p53 small molecule agonists, cell-based qHTS assay with human liver microsomes (AID 1963577).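 Also: p53 response element beta-lactamase reporter cells with liver microsomes plus NADPH.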 Summed up:
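Steps: plate p53RE-bla cells, incubate 5 h at 37 C; add compound in DMSO; add microsomes (0.5 mg/mL final) and NADPH (0.5 mg/mL final); incubate 16 h at 37 C; add LiveBLAzer, 2 h RT; read fluorescence.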

Assay [7] in a line: p53 small molecule agonists, cell-based qHTS assay with rat liver microsomes (AID 1963578). Summed up:
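Metabolic activation is supplied by rat liver microsomes with NADPH (each 0.5 mg/mL final). p53RE-bla cells incubate with compound 16 h at 37 C; reporter activity is measured by LiveBLAzer fluorescence.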

Assay [8] in a line: p53 small molecule agonists, cell-based qHTS assay with human liver microsomes: qHTS cell viability counter screen (AID 1963579). Also: nearly all actives have a fitted effect of over 45% in size. The method, boiled down: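 After the 460/530 nm beta-lactamase read, CellTiter-Glo was added to the same wells and luminescence measured after 30 min at room temperature, giving viability of p53RE-bla cells treated 16 h with compounds plus microsomes and NADPH.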

Assay [9] can be described thus: p53 small molecule agonists, cell-based qHTS assay: qHTS cell viability counter screen (AID 1963581). Also: nearly all actives have a fitted effect of over 45% in size. Summed up: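 Luminescence from CellTiter-Glo, reflecting ATP content, serves as the cytotoxicity measure; it is taken after the 2 h reporter substrate step in HCT-116 p53RE-bla cells dosed for 16 h at 37 C.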
Assay [10] deals with 5-hydroxytryptamine receptor 2A (Homo sapiens) (UniProt P28223). Kind of assay: 5-hydroxytryptamine receptor 2A (HTR2A) small molecule antagonists, cell-based qHTS assay (AID 1963586). Also: nearly all actives have a fitted effect of over 45% in size. Also: potency is read from the fitted curve at half-maximal effect. Summed up:
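CHO cells stably expressing human HTR2A were plated for 18 h at 37 C, then loaded with calcium dye for 1 h. Compounds were preincubated 5 min at room temperature before DOI (4 nM solution) was added. Kinetic fluorescence was read for 3 min.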

For assay [11], the target named is Muscarinic acetylcholine receptor M1 (Homo sapiens) (UniProt P11229). Kind of assay: Cholinergic receptor muscarinic 1 (CHRM1) small molecule antagonists, cell-based qHTS assay (AID 1963588). Also: nearly all actives have a fitted effect of over 40% in size. The method, boiled down: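 Compounds were tested at 15 concentrations in three independent runs. Dye-loaded CHRM1-CHO cells were exposed 5 min at room temperature before stimulation by acetylcholine added at 50nM. Intracellular calcium was read kinetically on FDSS for 3 min.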

The target is the same in assay [12]. In words: Cholinergic receptor muscarinic 1 (CHRM1) small molecule agonists, cell-based qHTS assay (AID 1963589). Also: nearly all actives have a fitted effect of over 35% in size. Summed up: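 Fluorescent calcium dye reports M1 activation in stably transfected CHO cells. Compounds, 15 concentrations, added after 1 h dye loading at 37 C; kinetic reading at 1 sec intervals.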
The nature of assay [13]: cAMP Responsive Elements (CRE) small molecule agonists, cell-based qHTS assay (AID 1963590). Summed up: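 Compound exposure lasted 3 h at 37 C/5% CO2 in CRE-bla HEK 293T cells grown in assay medium with 10% dialyzed FBS and 25 mM HEPES. Reporter signal came from LiveBLAzer B/G FRET substrate, 2 h, room temperature.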
Assay [14] in a line: cAMP Responsive Elements (CRE) small molecule antagonists, cell-based qHTS assay (AID 1963591; active = well fitted inhibition curve with a large enough effect in the signal ratio in the repeat runs, not every such curve was filed as active; the % refers to the signal ratio). The method, boiled down: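 Stimulation used NKH477 at a final 0.25 uM for 3 h in compound-treated CRE-bla HEK293T cells, seeded 18 h beforehand. Reporter activity was measured with LiveBLAzer B/G FRET substrate after 2 h at room temperature.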
Assay [15] deals with D(2) dopamine receptor (Homo sapiens) (UniProt P14416). Kind of assay: Dopamine D2 receptor (DRD2) small molecule agonists, cell-based qHTS assay (AID 1963594). Also: nearly all actives have a fitted effect of over 35% in size. Also: potency is read from the fitted curve at half-maximal effect. The method, boiled down: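 HEK293 cells stably expressing human DRD2, pre-treated with PDE inhibitor Ro20-1724 (0.1 mM final) and compound 10 min at room temperature, then stimulated with NKH477 (200nM […]) for 30 min. cAMP read by HTRF (665/620 nm).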

Assay [16] shares this target. Kind of assay: Dopamine D2 receptor (DRD2) small molecule antagonists, cell-based qHTS assay (AID 1963595; active = well fitted inhibition curve with a large enough effect in the signal ratio in the repeat runs, with a control signal flat; the % refers to the signal ratio; also: potency is read from the fitted curve at half-maximal effect). Summed up:
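Human DRD2 antagonist qHTS measuring cAMP by HTRF. The cells are exposed to compound for 10 min, then to NKH477 (200 nM) and quinpirole (12 nM) for 30 min at RT, with Ro20-1724 (0.1 mM) present throughout.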

A short description of assay [17]: p53 small molecule agonists, cell-based qHTS assay with rat liver microsomes: qHTS cell viability counter screen (AID 1963580). Also: nearly all actives have a fitted effect of over 45% in size. Summed up:
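Cytotoxicity counter screen: intracellular ATP measured by CellTiter-Glo luminescence in the same wells as the beta-lactamase reporter read, on HCT-116 p53RE-bla cells exposed 16 h at 37 C to compounds with rat liver microsomes and NADPH, each 0.5 mg/mL final.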

Assay [18] can be described thus: p53 small molecule agonists, cell-based qHTS assay (AID 1963582; active = well fitted activation curve with a large enough effect in the signal ratio in the repeat runs, not every such curve was filed as active; the % refers to the signal ratio; also: potency is read from the fitted curve at half-maximal effect). The method, boiled down: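 After plating, p53RE-bla cells sat 5 h in the incubator; compounds or DMSO vehicle were pinned in; a 16 h incubation at 37 C followed; FRET substrate was added and, 2 h later at RT, fluorescence was measured.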
The target in assay [19] is 5-hydroxytryptamine receptor 2A (Homo sapiens) (UniProt P28223). Kind of assay: 5-hydroxytryptamine receptor 2A (HTR2A) small molecule agonists, cell-based qHTS assay (AID 1963587). Also: nearly all actives have a fitted effect of over 30% in size. Also: potency is read from the fitted curve at half-maximal effect. The method, boiled down: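 CHO cells stably expressing human HTR2A, plated 18 h, loaded with calcium dye 1 h at 37 C. Agonist mode: compounds added and intracellular calcium fluorescence recorded kinetically for 2 min at 1 sec intervals.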

Assay [20] has as its target Beta-2 adrenergic receptor (Homo sapiens) (UniProt P07550). In words: Adrenergic beta2 receptor (ADRB2) small molecule antagonists, cell-based qHTS assay (AID 1963592). Also: series mostly up to about 92 µM; nearly all actives have a fitted effect of over 50% in size. The method, boiled down: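 Assay format: CHO-ADRB2 cells, 18-20hr seeding at 37C/5% CO2, then compound plus 1nM isoproterenol agonist mix for 0.5hr RT. Homogeneous time-resolved fluorescence cAMP detection after 1hr, expressed as 665/615 nm ratio.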

A number with no mark means an inactive call. Results filed as inconclusive are left out. Active and inactive are the calls of the source. Unless noted, calls follow the shape of the full dose curve.

Chain of KiSS-1 receptor (Homo sapiens) (Q969F8 whole entry, looked up): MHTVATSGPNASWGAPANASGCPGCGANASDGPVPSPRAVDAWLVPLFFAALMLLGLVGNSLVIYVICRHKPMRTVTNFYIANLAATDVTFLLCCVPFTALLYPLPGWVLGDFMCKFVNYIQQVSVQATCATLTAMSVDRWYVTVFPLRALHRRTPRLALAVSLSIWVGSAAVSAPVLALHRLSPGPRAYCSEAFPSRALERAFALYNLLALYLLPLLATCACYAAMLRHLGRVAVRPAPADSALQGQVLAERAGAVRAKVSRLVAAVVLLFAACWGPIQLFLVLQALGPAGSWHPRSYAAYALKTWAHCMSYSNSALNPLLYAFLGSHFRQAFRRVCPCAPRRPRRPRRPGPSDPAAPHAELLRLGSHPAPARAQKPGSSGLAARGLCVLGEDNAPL
Chain of 5-hydroxytryptamine receptor 2A (Homo sapiens) (P28223 whole entry, looked up): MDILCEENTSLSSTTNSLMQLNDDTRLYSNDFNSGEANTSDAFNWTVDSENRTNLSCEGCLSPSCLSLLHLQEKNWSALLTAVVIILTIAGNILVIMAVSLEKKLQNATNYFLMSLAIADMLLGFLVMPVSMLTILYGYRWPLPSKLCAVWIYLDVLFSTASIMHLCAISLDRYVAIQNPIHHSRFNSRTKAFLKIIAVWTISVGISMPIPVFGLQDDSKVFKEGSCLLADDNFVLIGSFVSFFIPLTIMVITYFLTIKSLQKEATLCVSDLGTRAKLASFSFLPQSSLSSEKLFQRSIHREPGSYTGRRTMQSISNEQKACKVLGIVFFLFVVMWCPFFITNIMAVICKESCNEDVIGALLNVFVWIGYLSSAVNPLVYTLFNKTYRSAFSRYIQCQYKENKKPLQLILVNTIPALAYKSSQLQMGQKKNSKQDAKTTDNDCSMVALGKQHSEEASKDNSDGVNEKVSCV
Chain of Beta-2 adrenergic receptor (Homo sapiens) (P07550 whole entry, looked up): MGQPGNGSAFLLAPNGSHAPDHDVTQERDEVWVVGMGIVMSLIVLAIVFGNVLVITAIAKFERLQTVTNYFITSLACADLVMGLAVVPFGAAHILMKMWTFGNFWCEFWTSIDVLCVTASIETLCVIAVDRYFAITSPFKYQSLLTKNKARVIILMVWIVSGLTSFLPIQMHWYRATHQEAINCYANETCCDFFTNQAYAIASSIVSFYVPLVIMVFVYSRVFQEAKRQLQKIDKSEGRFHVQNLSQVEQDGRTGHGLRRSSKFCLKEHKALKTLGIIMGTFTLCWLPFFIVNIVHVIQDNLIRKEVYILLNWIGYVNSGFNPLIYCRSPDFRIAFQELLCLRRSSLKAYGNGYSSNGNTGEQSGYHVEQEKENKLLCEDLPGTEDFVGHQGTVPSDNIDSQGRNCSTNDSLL
Chain of Muscarinic acetylcholine receptor M1 (Homo sapiens) (P11229 whole entry, looked up): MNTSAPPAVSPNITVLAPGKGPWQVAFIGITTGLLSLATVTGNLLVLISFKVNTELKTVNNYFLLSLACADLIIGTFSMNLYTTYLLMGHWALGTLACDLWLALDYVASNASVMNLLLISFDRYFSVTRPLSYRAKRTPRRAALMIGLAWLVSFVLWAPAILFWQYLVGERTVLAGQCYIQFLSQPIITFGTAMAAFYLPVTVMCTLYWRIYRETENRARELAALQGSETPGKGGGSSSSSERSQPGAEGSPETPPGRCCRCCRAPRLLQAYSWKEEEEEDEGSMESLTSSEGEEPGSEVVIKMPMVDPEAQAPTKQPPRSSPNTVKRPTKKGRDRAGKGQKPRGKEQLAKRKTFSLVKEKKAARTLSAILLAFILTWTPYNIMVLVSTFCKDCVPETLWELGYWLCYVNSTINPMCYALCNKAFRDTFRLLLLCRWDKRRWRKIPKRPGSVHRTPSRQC
Chain of D(2) dopamine receptor (Homo sapiens) (P14416 whole entry, looked up): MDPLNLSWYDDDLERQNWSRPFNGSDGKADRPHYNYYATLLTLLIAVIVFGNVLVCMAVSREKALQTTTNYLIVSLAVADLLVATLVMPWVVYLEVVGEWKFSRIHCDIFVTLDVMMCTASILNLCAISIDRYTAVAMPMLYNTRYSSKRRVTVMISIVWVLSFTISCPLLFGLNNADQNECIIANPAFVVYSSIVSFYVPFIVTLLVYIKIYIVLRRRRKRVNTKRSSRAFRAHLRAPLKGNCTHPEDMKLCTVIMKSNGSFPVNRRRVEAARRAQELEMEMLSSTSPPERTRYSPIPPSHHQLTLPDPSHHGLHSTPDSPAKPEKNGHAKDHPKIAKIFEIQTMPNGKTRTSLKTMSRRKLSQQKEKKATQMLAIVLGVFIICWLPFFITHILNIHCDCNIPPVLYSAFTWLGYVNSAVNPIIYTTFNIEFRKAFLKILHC
Chain of Gonadotropin-releasing hormone receptor (Homo sapiens) (P30968 whole entry, looked up): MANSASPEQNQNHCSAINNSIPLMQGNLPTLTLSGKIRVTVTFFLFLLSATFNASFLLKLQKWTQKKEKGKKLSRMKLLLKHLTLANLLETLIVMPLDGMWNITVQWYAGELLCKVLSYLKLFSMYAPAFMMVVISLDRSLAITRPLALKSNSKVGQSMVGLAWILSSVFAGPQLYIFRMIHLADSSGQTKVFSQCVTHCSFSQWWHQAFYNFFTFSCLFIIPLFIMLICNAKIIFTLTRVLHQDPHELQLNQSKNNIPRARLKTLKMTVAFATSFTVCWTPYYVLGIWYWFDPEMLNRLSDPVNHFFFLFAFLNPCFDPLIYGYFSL

On to `CN(C)CCC=C1c2ccccc2C=Cc2ccccc21`, for which the Potency entry in [1], in [2], in assay [3], in [6], in assay [7] and in [8] was “inactive” in each case. Besides, the Potency entry in [9], in assay [11], in assay [12], in assay [13], in assay [14] and in [15] was “inactive” each time. Further, the result in assay [4] and in assay [5] was inactive. Further, the results for the Potency in assay [10] and in [16] were 0.818 µM (active) and 33.5 µM (active), respectively.

For the compound `Nc1cnn([C@@H]2O[C@H](CO)[C@@H](O)[C@H]2O)c(=O)n1`, the Potency result in assay [1], in assay [2], in assay [3], in [6], in [7] and in assay [17] was “inactive” throughout. Moreover, the Potency result in assay [9], in [10], in assay [19], in assay [11], in [12] and in assay [13] was “inactive” in each case. Also, the Potency entry in [14], in assay [20] and in assay [15] was “inactive” throughout. The result in [4] and in [5] was inactive. Besides, the Potency in assay [18] is 1.45 µM (active).

As for `CC=C(Cl)Cl`, the Potency entry in assay [1], in assay [2], in assay [3], in assay [6], in assay [7] and in [8] was “inactive” in each case. Also, the Potency entry in assay [18], in [10], in assay [19], in [12], in assay [13] and in [14] was “inactive” in each case. Further, the Potency entry in assay [20], in [15] and in [16] was “inactive” each time. Moreover, the result in [4] and in assay [5] was inactive.

As for `CO[Si](CCCS)(OC)OC`, the Potency result in assay [1], in assay [2], in [3], in assay [6], in [7] and in assay [17] was “inactive” in each case. Also, the Potency result in [9], in [18], in [10], in assay [19], in assay [11] and in assay [12] was “inactive” in each case. Also, the Potency entry in assay [13], in assay [14], in [20], in assay [15] and in [16] was “inactive” throughout. In addition, the outcome in [4] and in [5] was inactive.

As to `COc1ccc(/C=C/S(=O)(=O)NC(=O)c2ccc(C)cc2Cl)cc1`, the Potency result in assay [1], in assay [2], in assay [3], in assay [6], in assay [7] and in [8] was “inactive” each time. For the same compound, the Potency entry in [10], in assay [19], in assay [11], in [12], in assay [13] and in [20] was “inactive” each time. The Potency entry in assay [15] and in assay [16] was “inactive” in each case. Besides, the outcome in [4] and in assay [5] was inactive.

On to `C=COCC1CCC(COC=C)CC1` (stereo not given), for which the Potency result in assay [1], in [2], in [3], in assay [6], in assay [7] and in assay [17] was “inactive” each time. The Potency result in assay [9], in assay [18], in assay [10], in assay [19], in assay [11] and in assay [12] was “inactive” each time. Moreover, the Potency result in assay [13], in [14], in assay [20], in [15] and in assay [16] was “inactive” each time. Moreover, the result in assay [4] and in assay [5] was inactive.

Consider `CCN(CC)c1ccc2c(-c3ccc(S(=O)(=O)O)cc3S(=O)(=O)[O-])c3ccc(=[N+](CC)CC)cc-3oc2c1`, for which the Potency in [1] is 17.8 µM (active); in assay [3], 45.1 µM (active); in assay [19], 56.7 µM (active); in assay [15] it was 24.5 µM (active). In addition, the Potency entry in [2], in assay [6], in [7], in assay [8], in assay [18] and in assay [10] was “inactive” in each case. Further, the Potency result in [11], in assay [13] and in assay [14] was “inactive” throughout. Further, the outcome in assay [4] and in [5] was inactive.

Values taken from PubChem BioAssay (Tox21).
